Reference: PubChem BioAssay (NCATS)
Inconclusive results are not listed. Calls of active or inactive are those of the source. The call rests on the fitted dose curve; in most records, active means well fitted activation curve with a large enough effect in the main read-out, with a control signal flat (not every such curve was filed as active); inconclusive means small, poorly fitted or top-dose-only effect, or effect the other way, or a change in a side signal; inactive means flat fitted curve, though single readings scatter.

These compounds were tested against 3',5'-cyclic-AMP phosphodiesterase 4B (Homo sapiens) (UniProt Q07343) (assay: qHTS Assay for Inhibitors of PDE-IV (AID 607)). Conditions: HEK293 ACTOne CNG channel cells, membrane potential fluorescence; series mostly up to 22.9 µM.
Excerpt: NIH Chemical Genomics Center [NCGC]
NIH Molecular Libraries Screening Centers Network [MLSCN]
The cyclic nucleotide phosphodiesterases (PDEs) are proteins that catalyze hydrolysis of 3', 5'-cyclic nucleotides, such as cyclic adenosine monophosphate (cAMP) and cyclic guanosine monophosphate (cGMP), to their corresponding 5'-nucleotide monophosphates. These enzymes play an important role in controlling cellular concentrations of cyclic nucleotides and have a central role in a variety of intracellular signaling events. cAMP PDEs are emerging as a promising class of drug targets in asthma and cardiovascular disease therapeutic areas.
There are no commercially available cell-based screening assays for PDE inhibitors: currently biochemical assays are done using pure substrates (cAMP or cGMP) and purified recombinant PDE enzymes. As with other biochemical screens on intracellular targets, false positives and false negatives may result from issues involving cell membrane permeability, cellular metabolism, and the like.
Here we report the development of a cell-based screening assay for cAMP phosphodiesterase (PDE) inhibitors. The assay is based on the BD ACTOne# technology (BD Biosciences) which utilizes a modified cyclic nucleotide-gated channel (CNG) to monitor intracellular cAMP changes in live cells. The CNG channel is localized on the plasma membrane, and opens when the intracellular cAMP level increases, resulting in ion flux and cell membrane depolarization. The influx of cations through the CNG channel can be quantified using membrane potential (MP) dyes. We modified the BD ACTOne technology to allow the detection of PDE inhibitors, and performed an inhibitor screen for PDE-IV, which is expressed endogenously in HEK293 cells. We optimized this assay in homogeneous 1536-well plate assay format for high throughput screening.
NCGC Assay Protocol Summary:
The medium contained 10% FBS (Invitrogen), 2 mM L-glutamine, and 250 ug/ml G418 (Cellgro) and 1 ug/ml puromycin (Clontech). ACTOneTM parental cells (BD Biosciences) were maintained in the same medium without puromycin.
The activity of the CNG channel was measured by BD ACTOneTM membrane potential dye kit (BD Biosciences). Forskolin, a positive control for cAMP activation and RO 20-1724, a PDE inhibitor, were both purchased from Sigma and solublized in DMSO.
Sequence,Parameter,Value,Description
1,Reagent,3 uL,1000 cells/well 1536 TC treated Black plate
3,Compound,0.5 uL,Kalypsys dispense RO 20-1724 100 uM final [A]
4,Reagent,3 uL,BD membrane potential dye
6,Compound,23 nL,Final concentration was 0.7nM to 22.9uM
8,Detector,EX 535 / EM 590 [B],Envision
Footnotes: [A] The stock 2 mM RO 20-1724 PDE inhibitor was made in 10 % DMSO. Parental cell line received 10 uM forskolin + 100 uM RO. [B] Envsion settings: Bottom Excitation 535/20 nm top emission 590/20, gain of 150 and 5 flashes per well.
Keywords: PDE, PDE-IV, cytotoxicity, flourescence, MLSMR, MLSCN, NIH Roadmap, qHTS, NCGC

Sequence of 3',5'-cyclic-AMP phosphodiesterase 4B (Homo sapiens) (Q07343 whole entry, looked up): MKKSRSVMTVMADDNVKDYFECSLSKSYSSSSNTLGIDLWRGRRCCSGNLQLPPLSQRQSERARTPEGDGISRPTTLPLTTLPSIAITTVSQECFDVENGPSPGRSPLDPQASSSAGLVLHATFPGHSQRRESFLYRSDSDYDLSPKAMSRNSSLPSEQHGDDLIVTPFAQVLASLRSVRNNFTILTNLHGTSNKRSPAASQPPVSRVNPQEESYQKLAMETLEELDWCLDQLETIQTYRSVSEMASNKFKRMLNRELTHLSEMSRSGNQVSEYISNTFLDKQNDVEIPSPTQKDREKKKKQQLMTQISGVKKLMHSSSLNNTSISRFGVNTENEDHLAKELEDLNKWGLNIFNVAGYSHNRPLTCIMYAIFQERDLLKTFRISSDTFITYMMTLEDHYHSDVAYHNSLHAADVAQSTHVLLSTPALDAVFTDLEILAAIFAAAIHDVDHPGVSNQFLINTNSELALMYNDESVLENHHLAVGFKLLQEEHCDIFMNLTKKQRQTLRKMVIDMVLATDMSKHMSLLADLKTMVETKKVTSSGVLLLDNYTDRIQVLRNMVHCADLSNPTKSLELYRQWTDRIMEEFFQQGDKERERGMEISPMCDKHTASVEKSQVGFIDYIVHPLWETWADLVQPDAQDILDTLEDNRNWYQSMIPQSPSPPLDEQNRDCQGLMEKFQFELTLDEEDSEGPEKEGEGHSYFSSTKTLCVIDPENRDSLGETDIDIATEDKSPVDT

SMILES	outcome
C[C@H]1CS(=O)(=O)CCN1/N=C\c1ccc([N+](=O)[O-])o1	inactive
CC(=O)C[C@H](c1ccc([N+](=O)[O-])cc1)c1c(O)c2ccccc2oc1=O	inactive
CS(=O)(=O)c1ccc([C@H](O)[C@H](CO)NC(=O)C(Cl)Cl)cc1	inactive
C[C@@]12CC[C@H]3[C@@H](CCC4=CC(=O)CC[C@]43C)[C@H]1CC[C@H]2C(=O)CO	inactive
C[C@H](N[C@@H](C)COc1ccccc1)[C@H](O)c1ccc(O)cc1	inactive
CC(=O)O[C@@H]1C(=O)[C@@]2(C)[C@H](O)C[C@H]3OC[C@]3(OC(C)=O)[C@@H]2[C@H](OC(=O)c2ccccc2)[C@@]2(O)C[C@H](OC(=O)[C@@H](O)[C@@H](NC(=O)c3ccccc3)c3ccccc3)C(C)=C1C2(C)C (stereo in doubt)	inactive
COc1c2c(nc3ccccc13)O[C@H]([C@@](C)(O)CO)C2	inactive
CO/N=C(\C(=O)N[C@@H]1C(=O)N2C(C(=O)O)=C(COC(N)=O)CS[C@@H]12)c1ccco1	inactive
CC[C@@H]1OC(=O)[C@H](C)[C@H](O[C@@H]2C[C@](C)(OC)[C@H](O)[C@H](C)O2)[C@H](C)[C@H](O[C@@H]2O[C@@H](C)C[C@@H](N(C)C)[C@@H]2O)[C@](C)(O)C[C@H](C)C(=NOCOCCOC)[C@H](C)[C@H](O)[C@]1(C)O	inactive
C#C[C@]1(O)CC[C@@H]2[C@H]3CCc4cc(OC)ccc4[C@@H]3CC[C@@]21C	inactive
C[C@@]12C=CC(=O)C=C1CC[C@@H]1[C@@H]2[C@H](O)C[C@]2(C)[C@@H]1CC[C@]2(O)C(=O)CO	inactive
NC(=O)c1ccc[n+]([C@@H]2O[C@H](COP(=O)([O-])OP(=O)(O)OC[C@H]3O[C@@H](n4cnc5c(N)ncnc54)[C@@H](O)[C@@H]3O)[C@@H](O)[C@@H]2O)c1	inactive
C=Cc1c(C)c2cc3nc(cc4[nH]c(cc5nc(cc1[nH]2)C(C)=C5CCC(=O)O)c(CCC(=O)OC)c4C)[C@@]1(C)C3=CC=C(C(=O)OC)[C@H]1C(=O)OC (tested in a mixture with another compound)	inactive
CCO[C@H]1O[C@@H]([C@H](COCc2ccccc2)OCc2ccccc2)[C@@H](OCc2ccccc2)[C@H]1O	inactive
CNC[C@H](O)c1ccc(OC(=O)C(C)(C)C)c(OC(=O)C(C)(C)C)c1	inactive
C[C@@H](C(=O)O)c1ccc(N2Cc3ccccc3C2=O)cc1	inactive
C=CCN1C(=CCO)[C@H]2C[C@H]3[C@@H]1CC[C@@]31c3ccccc3N3C=C4[C@@H]5N(/C=C/2[C@H]31)c1ccccc1[C@]51CC[C@H]2[C@H]1C[C@@H]4/C(=C/CO)N2CC=C	inactive
C=C1c2c(Cl)ccc(O)c2C(O)=C2C(=O)[C@@]3(O)C(O)=C(C(N)=O)C(=O)[C@@H](N(C)C)[C@@H]3[C@@H](O)[C@H]12	inactive
Cc1cccc(C)c1NC(=O)[C@H](C)N	inactive
CN[C@@H]1[C@H](O[C@H]2[C@@H](O[C@@H]3[C@@H](O)[C@@H](O)[C@@H](N=C(N)N)[C@@H](O)[C@@H]3N=C(N)N)O[C@@H](C)[C@]2(O)CO)O[C@H](CO)[C@@H](O)[C@@H]1O	inactive

SMILES	outcome
Cc1ccsc1/C=C\C1=NCCCN1C	inactive
Cc1cc2ccc(=O)oc2cc1OC[C@@H](O)C(C)(C)O	inactive
C[C@@](N)(C(=O)O)c1cccc(CC(=O)O)c1	inactive
CN[C@H]1[C@H](O)[C@@H](O[C@@H]2[C@H](O)[C@@H](O[C@H]3OC(CN)=CC[C@H]3N)[C@@H](N)C[C@H]2N)OC[C@@]1(C)O	inactive
Cc1ccc(S(=O)(=O)NC(=O)NN2C[C@H]3CCC[C@@H]3C2)cc1	inactive
C[C@@H]1O[C@H](O[C@@H]2[C@@H](Oc3cc(O)c4c(c3)O[C@H](c3ccc(O)cc3)CC4=O)O[C@@H](CO)[C@@H](O)[C@H]2O)[C@@H](O)[C@H](O)[C@@H]1O	inactive
CC(=O)O[C@H]1C[C@@]2(C)[C@H](C[C@@H](O)[C@H]3[C@@]4(C)CC[C@@H](O)[C@@H](C)[C@H]4CC[C@@]32C)C1=C(CCC=C(C)C)C(=O)O	inactive
CO[C@@H]1CC[C@@]2(C)[C@@H](CC[C@@]3(C)[C@H]2CC=C2[C@H]4CC(C)(C)[C@H](O)[C@@H](OC(C)=O)[C@]4(CO)[C@H](O)C[C@]23C)[C@@]1(C)CO (tested in a mixture with another compound)	inactive
NC(=O)N[C@H]1NC(=O)NC1=O	inactive
O[C@H](c1cc(C(F)(F)F)nc2c(C(F)(F)F)cccc12)[C@H]1CCCCN1	inactive
Cc1ncc([N+](=O)[O-])n1C[C@H](O)CCl	inactive
CC(C)(CS)C(=O)N1CCC[C@H]1C(=O)O	inactive
Cc1ccc2c(c1)c1c3n2CCN[C@H]3CCC1	inactive
O=C1O[C@@H]([C@@H](O)CO)[C@@H](O)[C@H]1O	inactive
COC(=O)C1=C(C)NC(C)=C(C(=O)OCCN(C)Cc2ccccc2)[C@H]1c1cccc([N+](=O)[O-])c1	inactive
NS(=O)(=O)c1cc2c(cc1C(F)(F)F)N[C@H](Cc1ccccc1)NS2(=O)=O	inactive
CC1=C(C(=O)O)N2C(=O)[C@@H](NC(=O)[C@@H](N)c3ccc(O)cc3)[C@@H]2SC1	inactive
CC[N+]1(C)[C@@H]2CC[C@H]1CC(OC(=O)[C@H]1CC[C@@](C(=O)OC3C[C@H]4CC[C@@H](C3)[N+]4(C)CC)(c3ccccc3)c3ccccc31)C2 (stereo not given in full)	inactive
CC[C@H](CO)NCCN[C@@H](CC)CO	inactive
C[N+](C)(CCCOc1ccccc1)c1ccccc1	inactive
